Results filed as inconclusive are left out. Activity calls are given as the source filed them. The call rests on the fitted dose curve.
experiment: Primary qHTS for Vero E6 cytotoxicity: counterscreen for inhibitors of SARS-S pseudo-typed particle cell entry (AID 1479150); conditions: cell viability; series mostly up to 57.1 µM; activity change, negative = cytotoxicity: at the top concentration
On the % scale 0 is the no-effect control and ±100 the full control effect; potency means the concentration at half of the fitted maximal effect.

SMILES | activity change, negative = cytotoxicity | outcome | Potency
CCCc1cc(C(N)=S)ccn1 | 0.943% (inactive) | – | –
Cc1cccc(C)c1NC(=O)C(C)N (stereo not drawn) | -5.52% (inactive) | – | –
C#C[C@]1(OC(C)=O)CC[C@H]2[C@@H]3CCC4=C/C(=N/O)CC[C@@H]4[C@H]3CC[C@@]21CC | – | inactive | –
C[C@H]1C[C@H]2[C@@H]3CCC4=CC(=O)C=C[C@]4(C)[C@@]3(Cl)[C@@H](O)C[C@]2(C)[C@@]1(O)C(=O)CO | – | inactive | –
CCOc1ccc(NC(C)=O)cc1 | 1.58% (inactive) | – | –
CC(C)=CCOc1ccc(/C=C/C(=O)c2ccc(OCC=C(C)C)cc2OCC(=O)O)cc1 | -9% (inactive) | – | –
NCCc1ccc(O)c(O)c1 | 2.69% (inactive) | – | –
O=C(O)CCNC(=O)c1ccccc1 | – | inactive | –
OC[C@@H](O)[C@H](O)[C@H](O)[C@@H](O)CO | – | inactive | –
CC(C)c1cc2c(cc1S(=O)(=O)O)[C@@]1(C)CCC[C@@](C)(C(=O)O)[C@@H]1CC2 | 1.98% (inactive) | – | –
C/C(=C(/OCCOc1ccc(Cl)cc1)c1ccc(Cl)cc1Cl)n1ccnc1 | – | inactive | –
COc1cccc(N(C)C(=S)Oc2ccc3c(c2)CCCC3)n1 | – | inactive | –
CNC(=O)c1c(I)c(NC(=O)CCCCC(=O)Nc2c(I)c(C(=O)O)c(I)c(C(=O)NC)c2I)c(I)c(C(=O)O)c1I | -6.44% (inactive) | – | –
CC(=O)OCC(=O)[C@@]12N=C(C)O[C@@H]1C[C@H]1[C@@H]3CCC4=CC(=O)C=C[C@]4(C)[C@H]3[C@@H](O)C[C@@]12C | – | inactive | –
O=C(OCC(COC(=O)c1cccnc1)(COC(=O)c1cccnc1)COC(=O)c1cccnc1)c1cccnc1 | -4.99% (inactive) | – | –
CC(=O)OCC(=O)[C@@]1(O)CCC2C3CCC4=CC(=O)CC[C@]4(C)C3[C@@H](O)C[C@@]21C (stereo partly drawn) | – | inactive | –
Oc1ccc(C(O)CNCCCCCCNCC(O)c2ccc(O)c(O)c2)cc1O (stereo not drawn) | 2.31% (inactive) | – | –
CC(O)COc1ccccc1 (stereo not drawn) | 0.827% (inactive) | – | –
Nc1ccc(C(=O)NCC(=O)O)cc1 | 4.8% (inactive) | – | –

SMILES | activity change, negative = cytotoxicity | outcome | Potency
C=CCCCCCCCCC(=O)O | -13% [at 26.4 µM] (inactive) | – | –
O=C1c2cccc(O)c2C(=O)c2c(O)cccc21 | – | inactive | –
CN(CCCN1c2ccccc2CCc2ccccc21)CC(=O)c1ccc(Cl)cc1 | -1.65% (inactive) | – | –
C#C[C@]1(O)CC[C@H]2[C@@H]3CCC4=CC(=O)CC[C@@H]4[C@H]3CC[C@@]21C | – | inactive | –
C[N+](C)(C)CCOC(=O)CCC(=O)OCC[N+](C)(C)C | -5.45% (inactive) | – | –
CC(=O)/C=C/C=C1/C2CCC(C2)C1(C)C (stereo not drawn) | – | inactive | –
NC(=O)C1(N2CCCCC2)CCN(CCCC(=O)c2ccc(F)cc2)CC1 | – | inactive | –
Nc1c(CC(=O)O)cccc1C(=O)c1ccc(Br)cc1 | 0.251% (inactive) | – | –
C[C@H]1C[C@H]2[C@@H]3CCC4=CC(=O)C=C[C@]4(C)[C@H]3C(=O)C[C@]2(C)[C@@]1(O)C(=O)CO | -5.87% (inactive) | – | –
OC[C@H]1O[C@@H](O[C@@H]2[C@@H](CO)O[C@](O)(CO)[C@H]2O)[C@H](O)[C@@H](O)[C@H]1O | – | inactive | –
CC(=O)N[C@H]1[C@H]([C@H](O)[C@H](O)CO)OC(C(=O)O)=C[C@@H]1N=C(N)N | 1.41% (inactive) | – | –
CCN(CC)C(=O)c1cccc(C)c1 | 3.94% (inactive) | – | –
CCC1Nc2cc(Cl)c(S(N)(=O)=O)cc2S(=O)(=O)N1 (stereo not drawn) | – | inactive | –
CC(=O)N(CC(O)CN(C(C)=O)c1c(I)c(C(=O)NCC(O)CO)c(I)c(C(=O)NCC(O)CO)c1I)c1c(I)c(C(=O)NCC(O)CO)c(I)c(C(=O)NCC(O)CO)c1I (stereo not drawn) | 3.52% (inactive) | – | –
COCCc1ccc(OCC(O)CNC(C)C)cc1 (stereo not drawn) | -1.01% (inactive) | – | –
COCc1c(C(C)C)nc(C(C)C)c(/C=C/[C@@H](O)C[C@@H](O)CC(=O)O)c1-c1ccc(F)cc1 | – | – | 708 nM (active)
C[C@@H]1C[C@H]2[C@@H]3CCC4=CC(=O)C=C[C@]4(C)[C@@]3(F)[C@@H](O)C[C@]2(C)[C@H]1C(=O)CO | 0.341% (inactive) | – | –
c1ccc(CN(CC2=NCCN2)c2ccccc2)cc1 | – | inactive | –
NCCc1cnc[nH]1 | – | inactive | –

— PubChem BioAssay (NCATS)
